Here are results for 8 molecules from PubChem BioAssay (Tox21).

Results filed as inconclusive are left out. Values without a mark were called inactive. Calls of active or inactive are those of the source. Unless noted, calls come from the whole dose curve; as a rule, active = well fitted curve in the direction sought with a large enough effect in the repeat runs; inconclusive = weak or mixed curves; inactive = no such curve, though single readings can be large; an effect the other way counts as inactive or inconclusive.

A short description of assay [1]: qHTS assay to identify small molecule agonists of the NFkB signaling pathway - cell viability counter screen (AID 1159515; calls by dose curve; note: series mostly up to about 61 µM; % is set by controls: 0 for no effect and ±100 for the full control effect; nearly all actives have a fitted effect of over 55% in size). Put shortly:
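Plate 2,000 NFkB-bla ME-180 cells/well; incubate overnight. Add compounds, 5 hr at 37 C. Add FRET substrate, 1.5 hr RT. Add CellTiter-Glo, 30 min RT; read luminescence.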

A short description of assay [2]: qHTS assay to identify small molecule agonists of the endoplasmic reticulum stress response signaling pathway (AID 1159516; active = well fitted activation curve with a large enough effect in the signal ratio in the repeat runs, not every such curve was filed as active; the % refers to the signal ratio; note: % is set by controls: 0 for no effect and ±100 for the full control effect). Put shortly: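 Beta-lactamase expression from the ER stress response element in HeLa reporter cells is quantified with the LiveBLAzer B/G FRET substrate, read at 405 nm excitation after 2 hr at room temperature, following 5 hr compound treatment at 37 C.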
On the technique in general: qHTS replaces the single test concentration by a dilution series.

Assay [3] in a line: qHTS assay to identify small molecule antagonists of the retinoid-related orphan receptor gamma (ROR-gamma) signaling pathway - cell viability counter screen (AID 1159520). Note: % is set by controls: 0 for no effect and ±100 for the full control effect; nearly all actives have a fitted effect of over 50% in size. Put shortly:
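Tet-on ROR gamma CHO cells (1,000/well) were plated 4 hr, given compounds in DMSO for 2 hr at 37 C, then induced with 1 uM final doxycycline for 16 hr. Viability was read as ATP by CellTiter-Glo luminescence after 30 min.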

Assay [4] has as its target Nuclear receptor ROR-gamma (Homo sapiens) (UniProt P51449). Kind of assay: qHTS assay to identify small molecule antagonists of the retinoid-related orphan receptor gamma (ROR-gamma) signaling pathway (AID 1159521;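 note: CHO cells with doxycycline inducible ROR-gamma driving an RORE luciferase reporter; top concentration of the series differs between compounds; % is set by controls: 0 for no effect and ±100 for the full control effect; nearly all actives have a fitted effect of over 50% in size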). Put shortly: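 Tet-on RORγ CHO cells carrying a ROR response element–luciferase reporter were pretreated with compounds for 2 h, then induced with 1 uM (final) doxycycline hyclate for 16 h at 37 C. Antagonism was read as decreased ONE-Glo luminescence.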

A short description of assay [5]: qHTS assay to identify small molecule agonists of the AP-1 signaling pathway - cell viability counter screen (AID 1159525; calls by dose curve; note: nearly all actives have a fitted effect of over 55% in size). The gist of the method: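 Each titration point was normalised to DMSO and tetra n-octyl ammonium bromide controls. The read was Cell Titer Glo luminescence after 30 min at RT, following 5 h compound exposure of ME-180 AP-1-bla cells at 37 °C.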

Assay [6] is described as follows: qHTS assay to identify small molecule agonists of the AP-1 signaling pathway (AID 1159526; calls by dose curve; note: % is set by controls: 0 for no effect and ±100 for the full control effect).
In assay [7] the target is Retinoic acid receptor RXR-alpha (Homo sapiens) (UniProt P19793). Kind of assay: qHTS assay to identify small molecule agonists of the RXR signaling pathway (AID 1159527; calls by dose curve; note: % is set by controls: 0 for no effect and ±100 for the full control effect; nearly all actives have a fitted effect of over 35% in size). The gist of the method:
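GeneBLAzer RXR-alpha-UAS-bla HEK 293T cells in medium with 2% charcoal-stripped FBS, pre-incubated 5 hr at 37 C, then exposed to compounds 16 hr. Beta-lactamase reporter read by FRET substrate, 2 hr room temperature, 460/530 nm emission.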

A short description of assay [8]: qHTS assay to identify small molecule agonists of the RXR signaling pathway - cell viability counter screen (AID 1159529). Note: series mostly up to about 77 µM; % is set by controls: 0 for no effect and ±100 for the full control effect; nearly all actives have a fitted effect of over 50% in size. The gist of the method: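 RXR-alpha-UAS-bla HEK 293T cells in medium with 2% charcoal-stripped FBS were preincubated 5 hr, then exposed to compounds for 16 hr at 37 C. Viability was read as CellTiter-Glo luminescence after 30 min at room temperature.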

Assay [9] can be described thus: qHTS assay to identify small molecule antagonists of the retinoid acid receptor (RAR) signaling pathway - cell viability counter screen (AID 1159551). Note: % is set by controls: 0 for no effect and ±100 for the full control effect; nearly all actives have a fitted effect of over 35% in size. The gist of the method: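 Viability of C3RL4 cells is quantified from ATP by luminescence after 6 h treatment at 37 C with compounds and 1 uM retinol.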
Assay [10] can be described thus: qHTS assay to identify small molecule agonists of the retinoic acid receptor (RAR) signaling pathway (AID 1159553). For activation: % is set by controls: 0 for no effect and ±100 for the full control effect. Note: potency is the fitted concentration of half-maximal effect. The gist of the method:
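Compounds dissolved in DMSO were pinned onto C3RL4 cells seeded the previous day, and plates were held 6 hr at 37 C. RARE-driven luciferase output was then read by luminescence.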

Assay [11] in a line: qHTS assay to identify small molecule antagonists of the estrogen related receptor (ERR) signaling pathway from Tox21 library - cell viability counter screen (AID 1224834). Note: % is set by controls: 0 for no effect and ±100 for the full control effect; nearly all actives have a fitted effect of over 30% in size. The gist of the method: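 In this quantitative HTS format, ERR cells receive compounds in DMSO and are incubated for 17.5 h at 37 C. Live-cell protease activity is then detected with CellTiter-Fluor.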
Assay [12] has as its target Luciferin 4-monooxygenase (Photinus pyralis) (UniProt P08659). Kind of assay: qHTS assay to identify small molecule inhibitors of firefly luciferase (AID 1224835). For activity change, negative = inhibition: series mostly up to about 120 µM; % is set by controls: 0 for no effect and ±100 for the full control effect. Note: nearly all actives have a fitted effect of over 25% in size. Note: potency is the fitted concentration of half-maximal effect. The gist of the method: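 Quantitative HTS format; KM concentrations of both substrates. Purified P. pyralis FLuc activity quantified from luminescence images.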
The nature of assay [13]: qHTS assay to identify small molecule agonists of the constitutive androstane receptor (CAR) signaling pathway - cell viability counter screen (AID 1224836). Note: series mostly up to about 92 µM; % is set by controls: 0 for no effect and ±100 for the full control effect; nearly all actives have a fitted effect of over 45% in size. The gist of the method: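 HepG2 cells stably carrying hCAR and a CYP2B6-2.2kb reporter were plated 4 h, then given compounds at 15 concentrations plus PK11195 (final 0.75 uM). After 23 h at 37 C, viability was read by CellTiter-Fluor fluorescence.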

Assay [14] is described as follows: qHTS assay to identify small molecule antagonists of the constitutive androstane receptor (CAR) signaling pathway - cell viability counter screen (AID 1224837). Note: series mostly up to about 92 µM; % is set by controls: 0 for no effect and ±100 for the full control effect; nearly all actives have a fitted effect of over 45% in size. Put shortly:
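In quantitative HTS format, compounds at 15 concentrations were applied to HepG2 cells double-transfected with hCAR and CYP2B6-2.2kb under 50 nM CITCO stimulation; live-cell protease activity was read after 23 hr via CellTiter-Fluor.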

For assay [15], the target named is Nuclear receptor subfamily 1 group I member 3 (Homo sapiens) (UniProt Q14994). Kind of assay: qHTS assay to identify small molecule agonists of the constitutive androstane receptor (CAR) signaling pathway (AID 1224839). Note: nearly all actives have a fitted effect of over 15% in size. Note: potency is the fitted concentration of half-maximal effect. Put shortly: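 HepG2 cells stably expressing hCAR and a CYP2B6-2.2kb luciferase reporter were treated with compounds at 15 concentrations plus 0.75 uM PK11195 (final) for 24 h at 37 C; luminescence was read after ONE-Glo addition.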

Assay [16] is described as follows: qHTS assay to identify small molecule antagonists of the estrogen related receptor signaling pathway with the pleiotropic PPARgamma coactivator (PGC) from Tox21 10K library - cell viability counter screen (AID 1224840; active = well fitted cell-killing curve with a large enough effect in the repeat runs, not every such curve was filed as active; note: % is set by controls: 0 for no effect and ±100 for the full control effect; nearly all actives have a fitted effect of over 40% in size). Put shortly:
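Viability counter screen, PGC/ERR cells: 17.5 h compound exposure at 37 C, CellTiter-Fluor fluorescence endpoint.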

Assay [17] in a line: qHTS assay to identify small molecule antagonists of the vitamin D receptor (VDR) signaling pathway - cell viability counter screen (AID 743225). Note: % is set by controls: 0 for no effect and ±100 for the full control effect; nearly all actives have a fitted effect of over 50% in size. The gist of the method: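 VDR-bla HEK 293T cells, 4 h pre-incubation at 37C, then compound plus 1-alpha,25-dihydroxyvitamin D3 (3 nM final) for 16 h. After the beta-lactamase FRET read, CellTiter-Glo was added to the same wells; luminescence after 30 min at room temperature.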

The nature of assay [18]: qHTS assay to identify small molecule agonists of the endoplasmic reticulum stress response signaling pathway - cell viability counter screen (AID 1159517; calls by dose curve). The gist of the method: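 Cytotoxicity of test compounds toward ESRE-bla HeLa cells was assessed after 5 hr exposure. The luminescent CellTiter-Glo signal was measured 30 min after reagent addition.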
Assay [19] is described as follows: qHTS assay to identify small molecule antagonists of the retinoic acid receptor (RAR) signaling pathway (AID 1159552). The gist of the method: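 RARE-luc C3RL4 cells; cpds + 1 uM (final) retinol, 6 hr, 37 C/5% CO2; luciferase reagent, 30 min RT, luminescence readout. Inhibitors of retinol-driven signal scored.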
Assay [20] concerns the target Nuclear receptor subfamily 1 group I member 3 (Homo sapiens) (UniProt Q14994). Kind of assay: qHTS assay to identify small molecule antagonists of the constitutive androstane receptor (CAR) signaling pathway (AID 1224838). Note: % is set by controls: 0 for no effect and ±100 for the full control effect; nearly all actives have a fitted effect of over 40% in size. Put shortly: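 CITCO-stimulated (50 nM final) HepG2 cells stably transfected with hCAR and CYP2B6-2.2kb luciferase were exposed to compounds at 15 concentrations for 24 h at 37 C/5% CO2. A luciferase reagent was added and luminescence recorded after 30 min.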

Sequence of Nuclear receptor subfamily 1 group I member 3 (Homo sapiens) (Q14994 whole entry, looked up): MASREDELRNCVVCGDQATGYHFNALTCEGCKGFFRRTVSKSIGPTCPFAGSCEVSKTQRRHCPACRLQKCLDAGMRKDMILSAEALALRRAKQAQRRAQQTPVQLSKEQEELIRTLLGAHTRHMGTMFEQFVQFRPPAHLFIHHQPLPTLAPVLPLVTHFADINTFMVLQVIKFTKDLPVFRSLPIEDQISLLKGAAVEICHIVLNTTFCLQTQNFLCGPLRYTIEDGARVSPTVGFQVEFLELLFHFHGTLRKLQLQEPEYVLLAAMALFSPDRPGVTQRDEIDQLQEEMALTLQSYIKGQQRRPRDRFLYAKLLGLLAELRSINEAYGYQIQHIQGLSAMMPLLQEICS
Sequence of Retinoic acid receptor RXR-alpha (Homo sapiens) (P19793 whole entry, looked up): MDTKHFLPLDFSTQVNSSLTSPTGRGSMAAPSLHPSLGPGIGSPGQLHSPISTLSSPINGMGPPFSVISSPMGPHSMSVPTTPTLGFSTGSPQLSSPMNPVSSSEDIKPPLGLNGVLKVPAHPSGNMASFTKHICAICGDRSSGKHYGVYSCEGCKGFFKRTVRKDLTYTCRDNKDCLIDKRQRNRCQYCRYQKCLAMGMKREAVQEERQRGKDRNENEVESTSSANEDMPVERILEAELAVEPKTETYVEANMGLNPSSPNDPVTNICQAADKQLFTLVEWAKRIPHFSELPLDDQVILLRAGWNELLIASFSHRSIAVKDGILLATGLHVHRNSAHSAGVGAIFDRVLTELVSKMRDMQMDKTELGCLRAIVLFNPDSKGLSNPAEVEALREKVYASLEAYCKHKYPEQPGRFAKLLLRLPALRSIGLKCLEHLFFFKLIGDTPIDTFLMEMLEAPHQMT
Sequence of Luciferin 4-monooxygenase (Photinus pyralis) (P08659 whole entry, looked up): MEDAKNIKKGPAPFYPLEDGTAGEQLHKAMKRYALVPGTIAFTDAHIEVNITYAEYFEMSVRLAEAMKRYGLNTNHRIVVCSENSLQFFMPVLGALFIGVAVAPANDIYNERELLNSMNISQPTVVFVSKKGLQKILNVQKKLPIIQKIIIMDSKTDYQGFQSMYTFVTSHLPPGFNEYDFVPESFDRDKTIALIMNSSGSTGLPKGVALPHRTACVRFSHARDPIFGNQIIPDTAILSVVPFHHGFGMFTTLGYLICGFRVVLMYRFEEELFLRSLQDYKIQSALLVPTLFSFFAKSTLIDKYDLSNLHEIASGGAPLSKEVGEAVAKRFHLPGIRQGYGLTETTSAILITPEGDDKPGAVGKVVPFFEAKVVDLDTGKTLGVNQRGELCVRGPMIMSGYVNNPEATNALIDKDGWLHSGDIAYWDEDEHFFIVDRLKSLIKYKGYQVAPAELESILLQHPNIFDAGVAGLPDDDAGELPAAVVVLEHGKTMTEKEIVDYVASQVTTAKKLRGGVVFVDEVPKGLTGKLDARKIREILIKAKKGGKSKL

With `CN(C)CCCN(C)C`, the activity, negative = cytotoxic in assay [1] was 0.193% [at 6.95 µM]. The activation is 3.45% [at 6.95 µM] in [2]; -5.98% [at 6.97 µM] in assay [6]; 4.65% [at 6.98 µM] in assay [7]; 0.0534% [at 8.36 µM] in assay [10]; -0.471% [at 8.39 µM] in [15]. The activity, negative = cytotoxicity in assay [3] was 11.1% [at 8.39 µM]. The activity change, negative = inhibition was -7.64% [at 8.39 µM] in assay [4] and 2.53% [at 10.5 µM] in [12]. Besides, the viability change, negative = cytotoxic in [5] is -0.503% [at 6.97 µM]; in assay [11], 0.808% [at 8.39 µM]; in assay [13], -1.97% [at 8.39 µM]; in assay [16], 4.04% [at 8.39 µM]. Besides, the activity change, negative = cytotoxicity in [8] was -1.24% [at 6.97 µM]; in assay [9], -1.41% [at 8.39 µM]; in [14] it was 1.66% [at 8.39 µM].
On to `C/C(=N\O)c1ccc(OCC(=O)N2CCCCC2)cc1`, for which the call in assay [17], in assay [18], in [3], in assay [4], in assay [5] and in assay [9] was inactive. Also, the molecule was classed as inactive in [19], in assay [11], in [13], in [14], in [20] and in [16]. Also, the Potency result in assay [2], in assay [6], in assay [7] and in assay [8] was “inactive” throughout. The figures for the Potency in [10], in assay [12] and in assay [15] were 3.76 µM (active), 12.3 µM (active) and 4.22 µM (active), respectively.
In the case of `C/C(Cl)=C/CCl`, the molecule was classed as inactive in [17], in assay [1], in [3], in assay [4], in assay [5] and in [9]. The molecule was called inactive in [19], in assay [11], in assay [13], in assay [14] and in assay [20]. Moreover, the Potency result in [2], in assay [6], in assay [7], in [8], in assay [10] and in assay [12] was “inactive” each time. For the same molecule, the Potency entry in [15] is “inactive”.
For `CC/C=C\CCOC(=O)c1ccccc1`, the outcome in [17], in [1], in assay [3], in [4], in assay [5] and in [9] was inactive. Also, the outcome in assay [19], in [13], in assay [14], in [20] and in [16] was inactive. Further, the Potency result in assay [2], in assay [6], in assay [7], in [8] and in assay [15] was “inactive” in each case. In addition, the Potency was 68.6 µM (active) in [10] and 7.1 µM (active) in [12].
On to `CCCC(=O)OC`, for which the result in assay [17], in assay [1], in assay [3], in [4], in [5] and in assay [9] was inactive. The molecule was classed as inactive in assay [19], in [11], in [13], in assay [14] and in [16]. Besides, the Potency result in assay [2], in assay [6], in assay [7], in [8], in [10] and in [12] was “inactive” each time.
In the case of `Cc1cccc(N)n1`, the molecule was classed as inactive in [17], in [1], in [3], in assay [4], in [5] and in [9]. Besides, the call in [19], in assay [11], in [13] and in assay [14] was inactive. In addition, the Potency result in assay [2], in assay [6], in assay [7], in [10] and in assay [12] was “inactive” each time.
Take `CCC(C)(C)C`: the result in assay [17], in assay [1], in [3], in assay [4], in assay [5] and in [9] was inactive. Besides, the molecule was called inactive in assay [19], in assay [11], in assay [13], in [14] and in assay [16]. For the same molecule, the Potency result in assay [2], in [6], in assay [7], in assay [8], in assay [10] and in assay [12] was “inactive” each time.
As for `CCCCCCCCCCCCCCCCN(C)C`, the viability change, negative = cytotoxic in assay [17] was -0.156% [at 6.95 µM]; in [5], 0.637% [at 6.97 µM]; in [13] it was 4.94% [at 8.39 µM]; in assay [16], 6.95% [at 8.39 µM]. Besides, in assay [1], the activity, negative = cytotoxic is -0.303% [at 6.95 µM]. In addition, the activation in assay [2] is 0.0292% [at 6.95 µM]; in assay [6], -6.44% [at 6.97 µM]; in assay [7] it was 8.03% [at 6.98 µM]; in assay [10], -0.996% [at 8.36 µM]. Also, the activity, negative = cytotoxicity in [3] was 7.06% [at 8.39 µM]. Besides, the activity change, negative = inhibition was 0.397% [at 8.39 µM] in assay [4] and 3.25% [at 10.5 µM] in [12]. Further, the results for the activity change, negative = cytotoxicity in assay [8], in assay [9] and in assay [14] were 1.35% [at 6.97 µM], 0.211% [at 8.39 µM] and 4.91% [at 8.39 µM], respectively. Moreover, the activity, negative = inhibition in [19] is 3.34% [at 8.39 µM].
